This note sets out measurements from PubChem BioAssay (NCATS).

Records with an inconclusive call do not appear. Entries that show only a call come without a potency. Activity calls are given as the source filed them. The call rests on the fitted dose curve; in most records, active means well fitted cell-killing curve with a large enough effect; inconclusive means small, poorly fitted or top-dose-only effect, or effect the other way; inactive means flat fitted curve, though single readings scatter.
Potency means the concentration at half of the fitted maximal effect.

The assay can be described thus: qHTS for Inhibitors of ATXN expression: Validation of Cytotoxic Assay (AID 588349). As to conditions: cytotoxicity counter-screen for ATXN expression inhibitors, cell viability; series mostly up to 57.1 µM. An excerpt: Spinocerebellar ataxia type 2 (SCA2) is a multisystem neurodegenerative disease caused by a dominantly-acting mutation leading to expansion of a polyQ domain in the ataxin-2 protein (ATXN2). SCA2 patients develop progressive ataxia and later lose function in other neuronal systems. Prominent parkinsonian signs develop in some patients. Similar to many neurodegenerative disorders, no symptomatic or disease-modifying treatments are known.
The primary objective of project is to identify compounds inhibiting ATXN2 expression and to test them for efficacy in SCA2 mouse models. To this end, in a collaboration between Dr. Daniel Scoles and scientists at NCGC, a cell-based assay adapted to high-throughput screening has been developed to screen the NIH Molecular Libraries Small Molecule Repository (MLSMR). Confirmed qHTS active compounds will be tested for toxicity against the human neuron-like SH-SY5Y cell line. This line is the parental cell type used to generate the transgenic line used in the primary assay, and so should provide an isogenic control to test the inherent toxicity of qHTS actives.
NIH Chemical Genomics Center [NCGC]
NIH Molecular Libraries Probe Centers Network [MLPCN]
Assay Submitter (PI): Stefan Pulst and Daniel Scoles, University of Utah
HEK293 cultured cells will be dosed with titrated compounds and incubated for 72 hr at 37 degrees C. Toxicity will be assessed using the CellTiter Glo kit (Promega), which uses intracellular ATP concentration as a viability marker.
For orientation: Quantitative high-throughput screening tests each substance at several concentrations.
Consider `CC1=NS(=O)(=O)c2cc(Cl)ccc2N1`, for which the Potency result was “inactive”.

As to `C=CCc1ccccc1OCC(O)CNC(C)C` (stereo not given), the Potency entry was “inactive”.

Regarding `CC(C)[N+](C)(CCOC(=O)C1c2ccccc2Oc2ccccc21)C(C)C`, the Potency result was “inactive”.

`CCOC(=O)c1cnc2c(cnn2CC)c1NN=C(C)C`: the Potency result is “inactive”.

On to `CCCC(C(=O)OCCN(CC)CC)(c1ccccc1)c1ccccc1`, for which the Potency entry was “inactive”.

For `C[C@@H](O)[C@H]1C(=O)N2C(C(=O)O)=C(SCCN=CN)C[C@H]12`, the Potency entry is “inactive”.

`CN(C)CCN(Cc1cccs1)c1ccccn1`: the Potency entry is “inactive”.

On to `CCCN(CCC)CCc1cccc2c1CC(=O)N2`, for which the Potency entry was “inactive”.

As to `O=C(O)CP(=O)(O)O`, the Potency entry is “inactive”.

As to `CCN(CC)CCNC(=O)c1cc(S(C)(=O)=O)ccc1OC`, the Potency entry was “inactive”.

For `CN1CCN(C2=Nc3ccccc3Oc3ccc(Cl)cc32)CC1`, the Potency result was “inactive”.

With `CC(C)NCC(O)c1cc(O)cc(O)c1` (stereo not given), the Potency result is “inactive”.

`NC(=O)N1c2ccccc2C=Cc2ccccc21`: the Potency result is “inactive”.

For `CC(=O)[C@@]1(O)CC[C@H]2[C@@H]3CCC4=CC(=O)CC[C@]4(C)[C@H]3CC[C@@]21C`, the Potency result is “inactive”.

Consider `CSc1ccc(C(=O)c2[nH]c(=O)[nH]c2C)cc1`, for which the Potency entry was “inactive”.

As to `NCCCNCCSP(=O)(O)O`, the Potency result is “inactive”.

Consider `C[N+](C)(C)CCCCCCCCCC[N+](C)(C)C`, for which the Potency entry is “inactive”.

As for `COc1ccc([C@@H]2Sc3ccccc3N(CCN(C)C)C(=O)[C@@H]2OC(C)=O)cc1`, the Potency result is “inactive”.

Take `CCN1CCC[C@H]1CNC(=O)c1c(O)c(Cl)cc(Cl)c1OC`: the Potency result is “inactive”.

As for `Cc1nc2c([nH]1)c(=O)n(C)c(=O)n2Cc1ccco1`, the Potency result is “inactive”.

With `COc1ccc(CN(CCN(C)C)c2ccccn2)cc1`, the Potency entry is “inactive”.

As for `CN(C)C(=O)Oc1ccc[n+](C)c1`, the Potency result is “inactive”.

For `CCCOc1ccccc1-c1nc2n[nH]nc2c(=O)[nH]1`, the Potency result is “inactive”.

As to `C[C@]12C=CC(=O)C=C1CC[C@H]1[C@@H]3C[C@@H](O)[C@](O)(C(=O)CO)[C@@]3(C)C[C@H](O)[C@@]12F`, the Potency result is “inactive”.

As to `CN(C)C/C=C(/c1ccc(Br)cc1)c1cccnc1`, the Potency result is “inactive”.

For `CC(C)COCC(CN(Cc1ccccc1)c1ccccc1)N1CCCC1` (stereo not given), the Potency entry is “inactive”.

Regarding `CCN(CC)CC(=O)Nc1c(C)cccc1C`, the Potency result is “inactive”.

For `C[n+]1cc2c3c(ccc2c2ccc4cc5c(cc4c21)OCO5)OCO3`, the Potency is 3.55 µM (active).

Take `C[C@]12CCC(=O)C=C1CC[C@@H]1[C@@H]2C(=O)C[C@@]2(C)[C@H]1CC[C@]2(O)C(=O)CO`: the Potency entry is “inactive”.

Regarding `CNCCC(Oc1ccccc1OC)c1ccccc1` (stereo not given), the Potency result is “inactive”.

Regarding `Cc1nc2sccn2c(=O)c1CCN1CCC(=C(c2ccc(F)cc2)c2ccc(F)cc2)CC1`, the Potency result was “inactive”.

In the case of `Cc1ccc(S(=O)(=O)NC(=O)NN2CCCCCC2)cc1`, the Potency result is “inactive”.

In the case of `CC(=O)OCC1=C(C(=O)O)N2C(=O)[C@@H](NC(=O)Cc3cccs3)[C@H]2SC1`, the Potency result was “inactive”.

Turning to `CN1C(=O)CC[C@H]1c1cccnc1`, the Potency entry is “inactive”.

In the case of `Brc1c(NC2=NCCN2)ccc2nccnc12`, the Potency result was “inactive”.

Regarding `CN/C(=C\[N+](=O)[O-])NCCSCc1ccc(CN(C)C)o1`, the Potency result was “inactive”.

As for `NC(=O)c1cn(Cc2c(F)cccc2F)nn1`, the Potency entry was “inactive”.

On to `CCO/C([O-])=N/c1c[n+](N2CCOCC2)no1`, for which the Potency result is “inactive”.

Regarding `CCCCNc1ccc(C(=O)OCCN(C)C)cc1`, the Potency entry was “inactive”.

Consider `O=C(O)CN(CCOCCOCCN(CC(=O)O)CC(=O)O)CC(=O)O`, for which the Potency entry was “inactive”.
